# Screening data from PubChem BioAssay.
# HIF act = HIF pathway transcriptional activators, primary screen, cell-based, U2OS HRE-luciferase, luminescence; 300,000 compounds, 0.32% hits; activation, % at 7.5 µM (by protocol); AID 1910, 2009; U2OS HRE-luciferase reporter; normalized: DMSO 0%, desferrioxamine 100%;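 active means mean activation of at least 10% of the iron chelator positive control signal, with at least half of replicates also reaching 10%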
# Rce1 inhib = yeast Rce1p protease inhibitors, primary screen, biochemical, fluorescence, cell-free homogeneous; yeast membranes, quenched prenylated peptide cleavage fluorescence; AID 2563, 2010; calls only; 290,000 compounds, 0.27% hits;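 active means fall in fluorescence gain of 50% or more versus controls, with final raw signal at or below 3038400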;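 further: plate controls were neutral control wells for no effect and wells lacking membranes for full effect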
# Target sequence (Q03530 whole entry, looked up): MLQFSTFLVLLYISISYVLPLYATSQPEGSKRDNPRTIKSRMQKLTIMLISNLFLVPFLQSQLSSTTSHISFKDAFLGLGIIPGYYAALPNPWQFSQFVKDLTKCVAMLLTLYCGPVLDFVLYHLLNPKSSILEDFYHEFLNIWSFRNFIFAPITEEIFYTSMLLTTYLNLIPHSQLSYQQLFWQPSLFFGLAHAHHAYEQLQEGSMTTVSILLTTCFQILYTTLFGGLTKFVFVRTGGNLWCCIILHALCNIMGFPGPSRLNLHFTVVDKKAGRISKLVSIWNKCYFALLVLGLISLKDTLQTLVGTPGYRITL
# Statin myotox sup = suppressors of statin myotoxicity in C2C12 myotubes, primary screen, cell-based, single point, plate reader | C2C12 myotubes + simvastatin, ATP luminescence, 48 h; scaled: DMSO 0, geranylgeraniol control 100 | rescue of ATP level, % at 7.49 µM | 330,000 compounds, 0.78% hits;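 active means mean ATP rescue above about 67%, or every replicate alone reaching that limit, limit read from the data, passing the limit was not always enough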;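 further: myotubes were challenged with 10 µM simvastatin during compound exposure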
# AI-2 QS modul = Vibrio harveyi AI-2 quorum sensing modulators, primary screen, JMH597 strain, luminescence/OD600 ratio. Vibrio harveyi JMH597 AI-2 luminescence/OD600 ratio, 9 h; active compounds read low; strain lacks LuxN and CqsS sensors; 0 = neutral-control median. activity change, % at 7.5 µM. AID 2094, 2009. 300,000 compounds, 0.4% hits; in the data active means activity change below about -75%, passing the limit was not always enough;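 further: luminescence divided by OD600 gain over 9 h not by final OD600 alone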
# PGC1a acetyl inh = inhibitors of PGC1a acetylation signal, primary screen, cell-based, U2OS, AlphaScreen, inhibitor mode; 350,000 compounds, 0.17% hits; inhibition, % at 15.6 µM; AlphaScreen anti-acetyl-lysine; with virally co-expressed GCN5 acetyltransferase;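 active means every replicate shows inhibition of at least 40%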;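 further: 0% = neutral control wells and 100% = positive control wells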
# Active calls of the source: *; i = inactive; x = no result shown; + = active, no number. This is a sample that favours compounds with a hit; in the whole collection about 1.3% have one here.
SMILES,HIF act,Rce1 inhib,Statin myotox sup,AI-2 QS modul,PGC1a acetyl inh
O=C(C[C@H]1C=C[C@@H](NC(=O)CC2CC2)[C@@H](CO)O1)NCC(F)(F)F,x,x,-8,x,-3
CCCNC(=O)c1c(N)n(-c2cccc(OC)c2)c2nc3ccccc3nc12,-1,i,106*,14,-10
O=C(/C=C/c1ccco1)Nc1ccc2c(c1)OCO2,5,i,x,-14,3
COc1cc(/C=N/NC(=O)c2ccc(O)cc2)ccc1OCC(=O)Nc1cccc([N+](=O)[O-])c1,1,i,9,17,52*
CO[C@@H]1CN(C)C(=O)c2cc(NC(=O)c3cccc(F)c3)ccc2OC[C@@H](C)NC[C@H]1C,x,x,17,x,-1
CCN(CC)CCN(C(=O)CCOc1ccccc1)c1nc2ccc(F)cc2s1,0,i,x,3,x
COC(=O)C1CCCN1S(=O)(=O)c1ccc2ccccc2c1 (configuration not stated),0,+,8,36,0
COc1cccc(/C=N/NC(=O)c2c(C)nc3ccc(Cl)cn23)c1O,86*,i,8,3,x
O=C(Cc1ccccn1)NCC[C@@H]1CC[C@H](NC(=O)Nc2ccc(C(F)(F)F)cc2)[C@@H](CO)O1,x,x,0,x,50*
Cc1cc(C)c2nc(NNC(=O)c3ccc(S(=O)(=O)N4CCCC(C)C4)cc3)sc2c1 (configuration not stated),26*,i,18,91,-2
COc1cc(OC)c(OC)cc1/C=N/Nc1nc2ccccc2[nH]1,0,i,x,9,x
O=C(c1ccc(F)cc1)N(Cc1cccs1)C1CCS(=O)(=O)C1 (configuration not stated),167*,i,7,6,-1
Cc1ccc(Sc2c([N+](=O)[O-])c(=O)n(C)c3ccccc23)cc1,0,i,90*,-1,x
COc1ccccc1CNc1ncnc2c1nnn2Cc1ccccc1,-1,i,126*,20,-9
O=C(Nc1ccc(S(=O)(=O)N2CCCCC2)cc1)c1ccco1,0,i,-10,-31,8
COc1cccc(C(=O)Nc2ccncc2)c1OC,1,i,-7,5,x
COc1ccc(NC(=S)NCc2cccnc2)cc1,585*,i,x,12,8
OC[C@@H]1Nc2ccc(C#Cc3ccc(F)cc3)cc2[C@H]2[C@@H]1CCN2Cc1nccs1,x,x,3,x,-7
O=C(NCc1cccnc1)C1CC(=O)N(CCc2ccccc2)C1 (configuration not stated),0,i,133*,-1,2
O=C(Nc1cccc(F)c1)N1CCCCN2[C@H](CO)[C@H](c3ccc(C#CC4CC4)cc3)[C@H]2C1,x,x,x,x,-33
C#CCOC(=O)c1ccccc1C(=O)N(CC)CC,-1,i,104*,10,6
COc1ccccc1-c1cc(C(F)(F)F)n2ncc(C(=O)N3CCc4ccccc4C3)c2n1,0,i,4,18,x
C[C@@H](NC(=O)C[C@@H]1C[C@H]2c3cc(NC(=O)c4ccc5c(c4)OCO5)ccc3O[C@H]2[C@@H](CO)O1)c1ccccc1,x,x,-5,x,-2
Cc1ccc(C(=O)n2nc(-c3ccco3)nc2N)cc1,0,i,81*,41,-4
COc1ccc(NC(=O)CN2c3cccc4cccc(c34)S2(=O)=O)cc1,0,i,99*,0,-2
SMILES,HIF act,Rce1 inhib,Statin myotox sup,AI-2 QS modul,PGC1a acetyl inh
CCc1cccc(NC(=O)c2ccc(CNc3c(N4CCCC4)c(=O)c3=O)cc2)c1,0,i,100*,21,-5
O=C(CC(=O)NCc1cccnc1)NCc1cccnc1,0,i,111*,-5,-5
C[C@@H]1CCCCO[C@H](CN(C)S(=O)(=O)c2cccs2)[C@@H](C)CN([C@H](C)CO)C(=O)c2cc(NC(=O)c3ccncc3)ccc2O1,x,x,x,x,3
Cc1ccc(C(=O)NCC2(c3ccccc3)CCCC2)cc1,0,i,121*,5,-19
Cn1c(CCN2CCCCC2)nc2cc(NC(=O)Nc3ccccc3)ccc21,3,i,116*,9,3
CN(C)CCN(C(=O)c1ccc2ccccc2c1)c1nc2ccc(Br)cc2s1,1,+,4,15,-1
COc1ccc(NC(=O)N(C)C[C@H]2Oc3c(NC(=O)CCCCCC(=O)Nc4ccccc4N)cccc3C(=O)N([C@@H](C)CO)C[C@H]2C)cc1,x,x,x,x,2
CCc1cccc(NC(=O)O[C@H]2[C@H](OC(=O)Nc3ccc4c(c3)OCO4)[C@@H](OC(=O)Nc3ccc4c(c3)OCO4)[C@@H](OC)O[C@@H]2CO)c1,x,x,x,x,2
Cc1cccc(NS(=O)(=O)c2ccc(C)c(C(=O)OCC(=O)Nc3cc(C)on3)c2)c1,-1,+,8,34,-6
COc1ccc2c3c(n(C)c2c1)[C@H](CO)N(C(=O)c1ccncc1)CC31CN(S(C)(=O)=O)C1,x,x,x,x,-2
COCC(=O)N(C)C[C@H]1Oc2cc(-c3ccc(F)cc3)ccc2S(=O)(=O)N([C@H](C)CO)C[C@@H]1C,x,x,-8,x,7
CCCCCn1c(CN2CCN(c3cccc(Cl)c3)CC2)nc2c1c(=O)[nH]c(=O)n2C,0,i,3,31,-4
O=C(NCc1ccccc1)c1ccc(C2SCC(=O)N2Cc2ccccc2)cc1 (configuration not stated),0,i,79*,8,-12
CCC(=O)N1C[C@@H](C)[C@@H](OC)CN(C)C(=O)c2ccc(NC(=O)C3CC3)cc2OC[C@@H]1C,x,x,-11,x,-12
COc1cc(C(=O)Oc2ccccc2/C=N/NC(=O)c2ccc(C)cc2)cc(OC)c1OC,9.6*,i,27,18,49
COc1ccc(-n2c(SCc3ccc([N+](=O)[O-])cc3)nnc2-c2ccc(C)cc2)cc1,0,+,x,28,x
CC(C)N1CCc2c(sc(NC(=O)C3CCCCC3)c2C(N)=O)C1,1,i,-14,14,44*
Oc1c(Br)cc(C2N=C(c3ccccc3)NO2)cc1Br (configuration not stated),3,i,x,41,13
COc1ccc(C#Cc2cnc3c(c2)C(=O)N([C@@H](C)CO)C[C@@H](C)[C@H](CN(C)C(=O)Nc2cccc(OC)c2)O3)cc1,x,x,112*,x,-1
C=CCSc1nnc(-c2cc3c(s2)-c2ccccc2CC3)o1,0,i,146*,-12,-5
COC(=O)C(Cc1ccc(OC(=O)c2ccc(Cl)cc2)cc1)N1Cc2ccccc2C1=O (configuration not stated),2,i,84*,20,7
